Tb hexokinase – T. brucei hexokinase 1 inhibition; AID 1430; recombinant TbHK1, G6PDH-coupled NADH A340; inhibition, % at 10 µM; 220,000 compounds, 0.11% hits;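 active = inhibition of 50% or more in the single-dose primary screen; inactive = inhibition below 50%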
HMGR II inh – inhibitors of class II HMG-CoA reductase from Enterococcus faecalis | purified E. faecalis HMGR, NADPH absorbance 340 nm kinetic | inhibition, % at 10 µM | 190,000 compounds, 0.41% hits | AID 1066;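 active = inhibition above a set limit, the median over all tested compounds plus 3 SD, cut at about 9.5% in these data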;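 note: enzyme runs in reverse so mevalonate oxidation gives rising NADPH absorbance; 0% = complete reaction with DMSO and 100% = background rate lacking mevalonate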
p97 ATPase inh – human p97 ATPase inhibition; P55072; recombinant p97 ATPase, Kinase-Glo ATP luminescence, 3 h; inhibition, % at 8 µM; 220,000 compounds, 0.42% hits; in the data active = inhibition above about 15%;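 note: 0% = DMSO vehicle and 100% = wells lacking enzyme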
Furin inh – inhibitors of human furin. purified furin, fluorogenic substrate cleavage. inhibition, % at 20 µM or 30 µM. 220,000 compounds, 0.061% hits. AID 463115; in the data active = inhibition above about 25%
Target sequence (P09958 108-714 limits assumed): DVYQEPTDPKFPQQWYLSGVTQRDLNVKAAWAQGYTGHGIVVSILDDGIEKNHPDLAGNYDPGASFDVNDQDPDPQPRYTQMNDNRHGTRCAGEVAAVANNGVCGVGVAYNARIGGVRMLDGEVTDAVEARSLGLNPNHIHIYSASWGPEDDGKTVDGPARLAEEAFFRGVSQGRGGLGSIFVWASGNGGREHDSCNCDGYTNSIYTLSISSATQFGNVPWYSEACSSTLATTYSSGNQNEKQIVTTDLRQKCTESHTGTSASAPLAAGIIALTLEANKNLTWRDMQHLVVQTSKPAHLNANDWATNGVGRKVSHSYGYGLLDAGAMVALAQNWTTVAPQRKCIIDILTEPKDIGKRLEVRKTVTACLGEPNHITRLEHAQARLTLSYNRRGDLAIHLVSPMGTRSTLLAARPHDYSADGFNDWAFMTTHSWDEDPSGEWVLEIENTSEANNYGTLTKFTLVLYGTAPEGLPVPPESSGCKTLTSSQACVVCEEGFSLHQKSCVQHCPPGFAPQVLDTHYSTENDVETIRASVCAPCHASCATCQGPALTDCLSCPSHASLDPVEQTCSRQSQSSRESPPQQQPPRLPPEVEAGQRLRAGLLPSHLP
Redox H2O2 prof – compounds producing H2O2 with reducing agent – biochemical, NIH compound library profiling, artefact control for MLSCN library redox annotation, primary screen; DTT-dependent redox cycling H2O2, phenol red/HRP absorbance; 100% = 100 µM peroxide control, 0% = buffer; AID 878; activation, % at 10 µM; 200,000 compounds, 0.03% hits;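 active = activation of at least 50% relative to the plate's high and low controls in the primary single-dose screen; inactive = activation below 50%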;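 note: compound incubated with DTT at 0.8 mM final as the reducing agent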
p-CIP stab down – lowers stability of the mouse p/CIP coactivator protein; F442A p/CIP-EGFP cells, EGFP fluorescence, 16 h; decrease of EGFP signal, % at 10 µM; 290,000 compounds, 0.01% hits; AID 1984;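 active = EGFP signal decrease of at least 30% at 10 µM or well 3 SD below plate mean, unless failing retest; inactive = the rest, including hits failing retest or dose response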
An asterisk follows results filed as active; x = no result shown. This is a sample that favours compounds with a hit; in the whole collection about 0.74% have one here.

SMILES | Tb hexokinase | HMGR II inh | p97 ATPase inh | Furin inh | Redox H2O2 prof | p-CIP stab down
COc1ccc(OC)c(S(=O)(=O)NCc2ccccn2)c1 | x | x | x | x | x | -2
COc1cc(OC)cc(N(C(=O)CNC(=O)c2ccco2)C(C(=O)NCC2CCCO2)c2ccccc2)c1 (stereo not drawn) | x | x | x | x | x | -6
COc1ccc(/C=C2\SC(=S)N(CC(=O)OCC(=O)Nc3cc(Cl)cc(Cl)c3)C2=O)cc1 | -2 | x | -2 | -10 | x | -9
CC(=O)C1=C(C)OC(N)=C(C#N)C1c1cccc2ccccc12 (stereo not drawn) | -14 | x | 15* | -6 | x | 2
COc1ccc(NCc2nnc(SCCN3CCCCC3)n2-c2ccc(C)cc2)cc1 | 0 | 17* | 1 | -16 | 1 | -5
COCCNC(=O)CN(c1ccc(F)cc1)S(=O)(=O)c1ccc2c(c1)OCCO2 | x | x | x | x | x | -12
CCN1C(=O)/C(=C\C=C\c2ccccc2[N+](=O)[O-])SC1=S | -5 | 18* | 5 | -3 | 0 | 3
CCN1C(=O)CC(NC2CCN(C(=O)c3ccc(F)cc3)CC2)C1=O (stereo not drawn) | x | x | x | x | x | -6
CC(C)(C)c1ccc(C(CC(=O)O)NC(=O)c2ccccc2F)cc1 (stereo not drawn) | -3 | -7 | -1 | -19 | 13 | -7
CC1=NN(c2ccc(C)c(C)c2)C(=O)C1C(c1cccc(O)c1)C1C(=O)N(c2ccc(C)c(C)c2)N=C1C (stereo not drawn) | -17 | -3 | 35* | -12 | 2 | 6
CCOC(=O)Nc1ccc2c(c1)N(C(=O)N1CCN(C)CC1)c1ccccc1CC2 | 2 | 13* | -1 | -30 | -2 | -24
CC1CCCCN1C(=O)Cn1cnc2cc([N+](=O)[O-])ccc2c1=O (stereo not drawn) | 3 | -1 | -5 | -4 | -2 | -17
Nn1c(SCC(=O)Nc2ccc3c(c2)OCO3)nncc1=O | -5 | 9.7* | 3 | -31 | 0 | 6
COCCNC(=S)Nc1ccc2nsnc2c1 | 4 | 5 | 0 | -6 | 0 | 7
O=C(Cn1c(=O)oc2cccnc21)Nc1ccccc1Oc1ccc(Cl)cc1Cl | 0 | x | 9 | -24 | x | -3
CC1CCC(NC(=O)CCS(=O)(=O)c2ccc3c(c2)NC(=O)C(C)S3)CC1 (stereo not drawn) | x | x | x | x | x | -16
CCn1cc(CN2CCCC(CNS(=O)(=O)c3cccc4cccnc34)C2)cn1 (stereo not drawn) | x | x | x | x | x | 8
COc1cccc(NS(=O)(=O)c2ccc3c(c2)C2C=CCC2C(c2ccc(C(=O)O)cc2)N3)c1 (stereo not drawn) | 10 | 1 | 15* | -7 | 0 | -3
O=[N+]([O-])c1ccc(N/N=C/c2ccc(O)c(O)c2O)c(S(=O)(=O)N2CCOCC2)c1 | -1 | 22* | 7 | -11 | 0 | 3
CCOC(=O)c1nnn(-c2ccc(OC)cc2)c1N | 2 | 15* | 3 | -22 | 2 | -4
Nc1c(C(=O)N/N=C/c2cccnc2)oc2nc(-c3ccccc3)cc(-c3ccco3)c12 | -36 | x | 15* | -7 | x | -11
O=C(Cc1n[nH]c(=O)c2ccccc12)NCc1ccccn1 | 1 | 10* | -2 | -13 | 0 | -4
CCC(C)(C)NC(=O)C1CCCN(S(=O)(=O)c2ccc3c(c2)CC(C)N3C(=O)C2CC2)C1 (stereo not drawn) | x | x | x | x | x | 2
CCCCc1nc2cc(C(=O)N3CCCC(OCCC)C3)ccc2o1 (stereo not drawn) | x | x | x | x | x | -3
N#C/C(=C/c1cn(CC(=O)O)c2ccccc12)C(=O)NCc1ccccc1 | -21 | -4 | 3 | -7 | 0 | 75*
SMILES | Tb hexokinase | HMGR II inh | p97 ATPase inh | Furin inh | Redox H2O2 prof | p-CIP stab down
CCOC(=O)c1ccc2c(c1)[n+](CC)c(C)n2-c1ccccc1 | -1 | -7 | 5 | -18 | -1 | -4
CCC(=O)Nc1ccc2c(c1)nc(CN1CCCCC1)n2C | -5 | 15* | 2 | -36 | -1 | -8
COc1ccc(C/C(C)=N/NC(=O)c2ccc(Cl)cc2)cc1 | -3 | 10* | 3 | -26 | 0 | -32
COc1ccc(CC(NC(C)=O)C(=O)NC2CCN(c3c(Cc4ccccc4)c(C)nc4ncnn34)CC2)c(OC)c1 (stereo not drawn) | -13 | -2 | 1 | -16 | 0 | -17
O=C(Nc1cccnc1)c1cccc(S(=O)(=O)N2CCCCC2)c1 | 2 | 12* | 5 | -21 | -1 | -12
COC1=C(c2ccccc2)C(=O)c2ccccc2C1=O | -2 | -2 | 4 | -10 | 0 | 0
COc1cccc(CN2CCN(Cc3cc4ccccc4[nH]3)CC2CCO)c1 (stereo not drawn) | -5 | x | 3 | -10 | x | -1
CN(CCCNC(=O)C1CCN(S(=O)(=O)c2cccc3nsnc23)CC1)Cc1ccccc1 | 58* | 1 | -4 | 8 | 0 | -9
NNC(=O)c1oc2nc(-c3ccco3)cc(-c3ccco3)c2c1N | -24 | x | -3 | 25* | x | -21
CCOC(=O)/C=C/C(=O)OCC(=O)Nc1ccc(C)cc1 | 1 | 11* | 0 | 1 | 0 | -1
Cc1cc(=O)n(-c2ccc(O)cc2)[nH]1 | 7 | 0 | 21* | -11 | 0 | -11
Cc1ccccc1NNC(=O)C(=O)NNc1ccccc1C | 1 | x | -4 | -7 | x | 0
COc1ccc(OC)c(Nc2nc(-c3sc(NC(=O)c4ccccc4)nc3C)cs2)c1 | 1 | 11* | 2 | -19 | 2 | -9
CCOC(=O)c1cc(CC)sc1/N=C/C1=C(O)CCCC1=O | -5 | -2 | 2 | 37* | 0 | 2
Cc1c(NC(=O)c2ccc(Cl)c(S(=O)(=O)N3CCCCC3)c2)c(=O)n(-c2ccccc2)n1C | x | x | x | x | x | 4
Cc1cc(C)nc(SCCn2c(N3CCOCC3)nc3c2c(=O)[nH]c(=O)n3C)n1 | -1 | 12* | -2 | -6 | -1 | 4
O=C(COC(=O)CN1C(=O)c2ccccc2C1=O)Nc1ccc(S(=O)(=O)N2CCCC2)cc1 | -2 | 12* | 0 | -20 | 0 | -2
Cc1sc2ncnc(SCC(=O)NC(C)C(C)C)c2c1C (stereo not drawn) | -1 | 0 | 0 | -8 | -1 | 6
C/C(CC(=O)NC1CCCCC1)=N\NC(=O)COc1ccc(C)cc1Br | -10 | 28* | 0 | -28 | 0 | 1
Nc1ncnc2nc(SCC(=O)Nc3ccccc3F)[nH]c12 | x | x | x | x | x | -10
Cc1ccc(N(CC(=O)N/N=C/c2cc(C)n(-c3ccccc3C)c2C)S(C)(=O)=O)cc1 | -2 | -9 | 5 | -16 | 0 | 22*
CCOc1ccc(Cn2c(=O)oc3ccc(C)cc32)cc1OC | -1 | -2 | 4 | -17 | 2 | -6
O=C(O)CN1CCCC1=Nc1ccccc1 | -6 | 2 | 2 | -16 | 0 | -12

High-throughput results from PubChem BioAssay.
